Bioassay records as filed in PubChem.
Only a selection was taken, and hits are over-represented in it overall.
RBX1-CUL1 inh: inhibitors of human ROC1-CUL1 ubiquitin ligase activity. E3 ubiquitin-protein ligase RBX1 (Homo sapiens) + Cullin-1 (Homo sapiens), P62877+Q13616. in vitro K48 di-Ub FRET, acceptor:donor ratio, 45 min. inhibition, % at 10 µM. 140,000 tested, 0.6% active. AID 1347404, 2020; in the data active = inhibition above about 25%
Target sequence (P62877 whole entry, looked up): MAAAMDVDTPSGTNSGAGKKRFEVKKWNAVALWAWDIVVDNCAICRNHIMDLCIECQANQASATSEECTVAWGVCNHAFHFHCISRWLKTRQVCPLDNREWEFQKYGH
Target sequence (Q13616 whole entry, looked up): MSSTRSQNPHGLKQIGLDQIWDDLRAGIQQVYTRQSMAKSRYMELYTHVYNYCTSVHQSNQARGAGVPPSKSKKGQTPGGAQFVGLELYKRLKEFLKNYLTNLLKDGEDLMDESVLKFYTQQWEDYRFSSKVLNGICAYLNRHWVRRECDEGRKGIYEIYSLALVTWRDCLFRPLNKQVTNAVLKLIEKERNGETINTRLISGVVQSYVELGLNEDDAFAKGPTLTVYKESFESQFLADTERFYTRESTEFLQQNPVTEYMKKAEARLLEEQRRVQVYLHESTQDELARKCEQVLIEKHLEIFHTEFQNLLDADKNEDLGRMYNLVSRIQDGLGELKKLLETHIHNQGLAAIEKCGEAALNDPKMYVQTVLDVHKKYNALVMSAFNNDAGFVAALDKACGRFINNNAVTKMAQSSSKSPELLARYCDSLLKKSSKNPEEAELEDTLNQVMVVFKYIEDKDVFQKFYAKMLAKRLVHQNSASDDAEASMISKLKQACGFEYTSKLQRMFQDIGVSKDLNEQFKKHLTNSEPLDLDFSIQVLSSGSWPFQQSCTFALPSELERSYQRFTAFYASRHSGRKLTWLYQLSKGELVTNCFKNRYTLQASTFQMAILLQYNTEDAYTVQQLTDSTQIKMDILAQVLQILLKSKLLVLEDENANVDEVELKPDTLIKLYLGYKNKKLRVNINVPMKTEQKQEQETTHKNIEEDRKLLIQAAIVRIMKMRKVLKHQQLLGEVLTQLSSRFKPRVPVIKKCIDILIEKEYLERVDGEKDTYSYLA
* marks the source's active call; other numbers are inactive results.

SMILES	RBX1-CUL1 inh
O=C1NC(=S)N(c2ccc(Br)cc2)C(=O)/C1=C/c1ccc(Sc2nc3ccccc3[nH]2)o1	107.6*
CC(Oc1ccc(F)cc1F)C(=O)N1CCN(c2ccccc2)CC1 (stereo not given)	0.7
Cc1cc(=O)oc2cc(OC(=O)c3ccc(=O)oc3)ccc12	8.4
CCOC(=O)/C(C)=C(\C(=O)OCC)C1C(=O)CC(C)(C)CC1=O	8.0
CCCN(Cc1nc(-c2ccc(OC)c(C)c2OC)oc1C)CC1CCCO1 (stereo not given)	-1.8
CCCNC(=O)c1cc(Br)ccc1OCC	-0.8
COc1ccc(/C=C2/C(=O)NN(c3ccc(I)cc3)C2=O)cc1	2.0
CC1=C(c2ccc(F)cc2)C(N)=Nc2ccccc2N1	-2.7
O=C(Nc1cc(C(F)(F)F)c(Br)cc1Br)c1ccc(Br)o1	-3.4
COCCC(=O)N1CCCC(CCC(=O)NCc2cccc(OC)c2)C1 (stereo not given)	6.3
Oc1ccc(NCc2ccc(OCc3ccccc3)cc2)cc1	1.1
O=C(Oc1ccc2c(C(F)(F)F)cc(=O)oc2c1)c1ccccc1	-1.3
O=C(Cc1ccc(Cl)cc1)Nc1ccc(NC(=O)c2ccco2)cc1	-11.7
CCOC(=O)c1nnn2c3ccccc3c(=O)n(CC(=O)c3ccc(Cl)cc3)c12	5.7
CC(C)(C)NC(=O)NC1CCCc2nc(-c3cccnc3)ncc21 (stereo not given)	-5.6
CCOC(=O)c1c(C)sc(-c2c(-c3cccc(Cl)c3)[nH]c3c2c(=O)n(C)c(=O)n3C)c1O	45.0*
O=C(NC1(C(Cl)(Cl)Cl)Oc2cc(Cl)c(Cl)cc2O1)Sc1ccccc1	49.4*
O=C1NC(=O)C(=Cc2cc(O)c(O)c(Br)c2)C(=O)N1	49.3*
CN(C)CCSC1Cc2cc(Cl)ccc2Sc2ccccc21 (stereo not given)	-0.1
Cc1ccc(-c2cn3nc(-c4ccccc4Cl)sc3n2)cc1	-6.2
Cc1ccc(NC(=S)Nc2ccc3nsnc3c2)cc1	66.0*
CC1=NC(=S)NC(c2ccc(F)cc2)C1C(N)=O (stereo not given)	-3.9
COCC(=O)NCc1cccnc1N1CCN(c2ccccn2)CC1	-7.1
Cc1ccc(S(=O)(=O)N=NC2CCSCC2)cc1	-0.7
Cc1nonc1C(=O)NC1CC(=O)N(Cc2cccc(F)c2)C1 (stereo not given)	-1.2
SMILES	RBX1-CUL1 inh
CCOC(=O)c1c(C)n(CC)c2cc(Br)c(O)cc12	-0.8
COc1nc(Cl)cn(-c2ccc(C)cc2)c1=O	3.4
CCOC(=O)c1ccccc1NC(=O)/C=C/c1ccc(Br)cc1	-3.6
Cc1cccc(C)c1NC(=O)CC(C)C	10.6
O=[N+]([O-])c1cc(-c2ccncn2)sc1[N+](=O)[O-]	40.7*
CC1=NN(c2nc3ccccc3s2)C(=O)/C1=C\c1ccc2c(c1)OCO2	-2.0
Fc1ccc(/C=C/c2nnc(-c3ccccc3)o2)cc1	-4.3
CN(C)C(=O)c1cc(-c2cnn(CCO)c2)nc2cc(F)ccc12	2.7
CC(C)Oc1c(-c2ccccc2)c(=O)c1=O	7.0
Cc1ccc(N=C2S/C(=C\c3ccc(-c4ccc(Br)cc4)o3)C(=O)N2c2ccc(C)cc2)cc1	0.4
COc1ccc(Br)cc1CNc1ccc(O)cc1	41.1*
COc1ccccc1-c1ccnc(-n2ncc(C(=O)NCCCc3ccncc3)c2C)n1	5.5
Cc1ccc(Sc2ncnc3sc4c(c23)CCCCC4)cc1	2.1
O=C1/C(=C\c2ccccc2)SC(=S)N1c1cccc(Cl)c1	-0.7
COc1cc(/C=C2\C(=O)NN(c3ccccc3)C2=O)cc(Br)c1OCCCOc1ccc(Cl)cc1	55.3*
O=C1c2ccccc2NC(c2cc3ccccc3nc2Cl)N1c1ccccc1 (stereo not given)	-5.1
COCCC(=O)NCc1cccnc1N1CCCC(O)C1 (stereo not given)	-3.9
Cc1ccc(-c2cc(=O)[nH]c(N3CCN(Cc4ccccc4)CC3)n2)cc1	2.6
COc1ccc(C(=O)Nc2ccc3nsnc3c2)cc1OC	-8.9
NCc1ccccc1Sc1ccc(Cl)cc1	31.2*
CCOc1c(Cl)cc(C(=O)Nc2ccccc2C(F)(F)F)cc1Cl	2.8
COc1cc(Br)cc(/C=C2\C(=O)NN(c3ccc(C)c(Cl)c3)C2=O)c1O	43.0*
O=C1NC(=S)N(c2cccc(Br)c2)C(=O)/C1=C/c1cc(I)c(O)c(I)c1	26.9*
COc1ccc(C(=O)C2C(=O)C(=O)N(CCCN(C)C)C2c2ccc(C)cc2)cc1OC (stereo not given)	-7.7
COc1ccc(C2C3=C(N=c4s/c(=C/c5ccc(C(=O)O)cc5)c(=O)n42)c2ccccc2CC3)cc1OC (stereo not given)	91.7*
CCc1cccc(C)c1NC(=O)CSc1nnc(-c2ccccc2Cl)n1N	2.5
Cc1noc(C)c1C(=O)NCc1ccc(Cl)c(Cl)c1	-0.3
COc1ccc(/C=C2/C(=O)NC(=S)N(c3ccccc3)C2=O)cc1C(=O)O	2.4
